What is called AC50 is the concentration at which the activity in the assay is half-maximal.

Experiment [1] in a line: ACEA_AR_agonist_AUC_viability: ACEA Biosciences xCELLigence Real-Time Cell Analysis on Androgen Receptor Agonism for Viability (AID 2283775).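 For AC50: viability read 80 hours after compound addition.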 An outline of the steps:
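Read-out is area under the impedance curve at 80 h post-dose in 22Rv1 cells, with DMSO as baseline and signal loss taken as reduced viability. Compounds ran in duplicate from 100 uM final.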

Experiment [2] is described as follows: ACEA_AR_antagonist_AUC_viability: ACEA Biosciences xCELLigence Real-Time Cell Analysis on Androgen Receptor Antagonism for Viability (AID 2283776).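 Note: 22Rv1 human prostate cancer cells growing on impedance electrode plates; area under impedance growth curve at 80 h after dosing as viability; hits lower the growth signal relative to DMSO meaning cytotoxicity.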 A digest of the protocol:
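Viability endpoint from label-free cell-index monitoring: 22Rv1 cultures treated with an eight-point 1:4 dilution series starting at 100 uM final, AUC at 80 h fitted against DMSO.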

Experiment [3] is described as follows: ACEA_ER_AUC_viability: ACEA Biosciences xCELLigence Real-Time Cell Analysis on Estrogen Receptor Agonism for Viability (AID 2283782).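 Note: continuous compound exposure with impedance area under curve over 80 h; hit means loss of impedance signal meaning reduced cell growth or viability.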 A digest of the protocol:
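T-47D human breast cells in phenol red-free RPMI1640 with 10% charcoal-stripped FBS were dosed with an 8-point 1:4 dilution series from 100 uM top final concentration, in duplicate. Impedance-based growth was followed for 80 h; AUC analysed versus DMSO.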

The target in experiment [4] is Luciferin 4-monooxygenase (Photinus pyralis) (UniProt P08659). In words: CCTE_Simmons_QuantiLum_inhib_2: CCTE's Firefly Luciferase Inhibition Assay, Simmons Lab (AID 2283767).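 For AC50: potency for inhibitors that lower luciferase luminescence relative to DMSO.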 A digest of the protocol:
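Counter-screen for nonspecific enzyme inhibition: purified firefly luciferase incubated 30 min at 37C with chemicals up to 87.5 uM final, then luminescence measured after luciferin/dATP injection; activity fitted against DMSO baseline.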

Records with an inconclusive call do not appear. Some compounds were tested as several samples or in several runs, with calls that do not always agree. Activity calls are given as the source filed them. Rule for the calls: active = hit-call score of the fitted dose curve at least 0.9, where 1 is the maximum; inconclusive = response in the unintended direction; inactive = score below 0.9.

Chain of Luciferin 4-monooxygenase (Photinus pyralis) (P08659 whole entry, looked up): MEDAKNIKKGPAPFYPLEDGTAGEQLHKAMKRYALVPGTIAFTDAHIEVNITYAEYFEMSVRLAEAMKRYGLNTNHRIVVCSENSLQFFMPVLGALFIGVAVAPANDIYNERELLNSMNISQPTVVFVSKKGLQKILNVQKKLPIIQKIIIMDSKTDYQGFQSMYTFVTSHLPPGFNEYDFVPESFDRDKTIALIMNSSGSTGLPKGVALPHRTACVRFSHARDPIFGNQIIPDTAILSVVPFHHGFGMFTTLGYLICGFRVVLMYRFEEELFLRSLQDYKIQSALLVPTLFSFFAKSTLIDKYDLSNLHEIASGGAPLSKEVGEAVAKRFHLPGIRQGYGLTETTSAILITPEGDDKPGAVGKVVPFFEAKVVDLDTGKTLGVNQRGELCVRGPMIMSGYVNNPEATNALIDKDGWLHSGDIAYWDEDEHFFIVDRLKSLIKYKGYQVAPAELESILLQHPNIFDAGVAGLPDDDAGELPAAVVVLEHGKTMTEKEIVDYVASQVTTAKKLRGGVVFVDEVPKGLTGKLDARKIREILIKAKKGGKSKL

Regarding `O=C(O)Cn1c(=O)n(Cc2ccc(Br)cc2F)c(=O)c2ccc(Cl)cc21`, the outcome in experiment [1], in experiment [2] and in experiment [3] was inactive.
Take `CCCCCCCCOc1ccc(C(=O)c2ccccc2)c(O)c1`: the half-maximal activity concentration (AC50) was 68.2 µM (active) in experiment [1] and 13.7 µM (active) in experiment [2]. The result in experiment [3] was inactive.
`CCOC(=O)O[C@H](C)OC(=O)c1ccc2c(c1)cc(C(=O)NC1CCN(C(C)C)CC1)n2Cc1cc(-c2ccc(Cl)s2)on1`: in experiment [4], the outcome was inactive. For the same compound, the AC50 in experiment [1] is 10.3 µM (active); in experiment [2] it was 4.55 µM (active); in experiment [3], 5.33 µM (active).
For the compound `O=c1c(-c2ccc(O)cc2)coc2cc(O)cc(O)c12`, the figures for the concentration at half-maximal activity (AC50) in experiment [4] and in experiment [2] were 7.86 µM (active) and 28.8 µM (active), respectively.
On the same counts, the results for `CC(C)(C)c1csc(-c2cc3cc(OCc4ccccc4CC(=O)O)ccc3o2)n1` are 10.7 µM (active) and 23.7 µM (active).
As for `COc1cccc([C@H](O)C2CCN(CCc3ccc(F)cc3)CC2)c1OC`, the AC50 in experiment [1] was 50 µM (active); in experiment [2], 35.7 µM (active). Further, the result in experiment [3] was inactive.
Take `C[C@]12CC[C@@H]3c4ccc(O)cc4CC[C@H]3[C@@H]1CC[C@H]2O`: the compound was called inactive in experiment [4]. In addition, the AC50 in experiment [2] was 84.1 µM (active).
`Cc1occc1C(=O)Nc1ccc(C(=O)N2CCC(F)(F)/C(=C\C(=O)N3CCC(N4CCCCC4)CC3)c3ccccc32)cc1`: the AC50 in experiment [1] is 31.2 µM (active); in experiment [2], 41.1 µM (active).
Regarding `CCN(Cc1cccc(S(=O)(=O)O)c1)c1ccc(C(=C2C=CC(=[N+](CC)Cc3cccc(S(=O)(=O)O)c3)C=C2)c2ccccc2S(=O)(=O)[O-])cc1`, in experiment [4], the AC50 was 15.8 µM (active). The result in experiment [2] and in experiment [3] was inactive.
`COc1cc(C(=O)NC2CCN(C)CC2)ccc1Nc1ncc2c(n1)N(C1CCCC1)CC(F)(F)C(=O)N2C`: the outcome in experiment [4] was inactive. Also, the AC50 in experiment [2] is 0.00297 µM (active).
Turning to `c1ccc(C[n+]2cccc3ccccc32)cc1`, the AC50 in experiment [1] is 50 µM (active); in experiment [2], 82.3 µM (active).
In the case of `CC(C)(O)c1ccc(CNC(=O)c2cccnc2Oc2ccc3nonc3c2)cc1`, the call in experiment [2] and in experiment [3] was inactive.
On to `O=C1c2ccccc2C(=O)N1CCc1noc(-c2ccc(CN3CCCCCC3)s2)n1`, for which the AC50 in experiment [2] was 6.41 µM (active).
On to `CN(C)C(=O)C1(N2CCCCC2)CCN(CC[C@@]2(c3ccc(Cl)c(Cl)c3)CN(C(=O)c3ccccc3)CCO2)CC1`, for which the AC50 in experiment [2] was 11.5 µM (active); in experiment [3], 10.3 µM (active).
`CCCC(=O)OCCC(C)C`: the result in experiment [3] was inactive.
On to `Cc1ccc2oc(CN(Cc3ccccc3)C(=O)Nc3c(F)cc(F)cc3F)c(-c3ccc(Cl)cc3)c2c1`, for which the AC50 in experiment [2] was 14.1 µM (active).
Take `COCC(C)OCC(C)OCC(C)O` (stereo not drawn): the call in experiment [2] and in experiment [3] was inactive.
As for `Clc1cc(Cl)c2c(c1)N=C1CCCCCN1C2`, the outcome in experiment [2] and in experiment [3] was inactive.
Consider `CCCCCCCCCCCC[N+](C)(C)C`, for which the concentration at half-maximal activity (AC50) in experiment [2] was 9.45 µM (active); in experiment [3], 50 µM (active).
`Cc1ccc(C(C)C)cc1`: the compound was classed as inactive in experiment [2] and in experiment [3].
`CN1C(=O)N(c2ccccc2Br)Cc2cnc(Nc3ccc4c(c3)OCC(CO)O4)nc21` (stereo not drawn): in experiment [2], the AC50 is 12.7 µM (active).
Take `O=C(O)c1ccccc1-n1cc(C(=O)O)c(=O)c2cc(Nc3c(F)cc(F)cc3Cl)c(Cl)cc21`: the outcome in experiment [2] and in experiment [3] was inactive.
`CC1(C)NC(=O)N(c2ccc([N+](=O)[O-])c(C(F)(F)F)c2)C1=O`: the concentration at half-maximal activity (AC50) in experiment [2] is 68.9 µM (active). Also, the compound was classed as inactive in experiment [3].
For `CCCCOC(=O)CC(CC(=O)OCCCC)(OC(C)=O)C(=O)OCCCC`, the compound was called inactive in experiment [2].
For `c1ccc2n[nH]nc2c1`, the compound was called inactive in experiment [2] and in experiment [3].
Turning to `O=c1[nH]sc2ccccc12`, the results for the AC50 in experiment [2] and in experiment [3] were 7.87 µM (active) and 14.9 µM (active), respectively.
For `CCCCCCCCN(C)CCCCCCCC`, the compound was called inactive in experiment [2] and in experiment [3].
`Cc1oc2c(NC(=O)c3c(Cl)cccc3Cl)cccc2c1C(C)(C)O`: the half-maximal activity concentration (AC50) in experiment [2] is 20.3 µM (active).
With `OCCO`, the call in experiment [2] and in experiment [3] was inactive.
Turning to `Clc1ccccc1C(c1ccccc1)(c1ccccc1)n1ccnc1`, the AC50 was 14.7 µM (active) in experiment [2] and 27.6 µM (active) in experiment [3].
For `CCN(CC)C(=O)c1cc(S(=O)(=O)Cc2ccccc2)c(N2CCC(c3ccccc3)CC2)cc1N(CC)CCN(C)C`, in experiment [3], the half-maximal activity concentration (AC50) is 4.19 µM (active).
Take `Cc1cn([C@H]2C[C@H](N=[N+]=[N-])[C@@H](CO)O2)c(=O)[nH]c1=O`: the outcome in experiment [2] and in experiment [3] was inactive.
Take `O=CCCCC=O`: the concentration at half-maximal activity (AC50) in experiment [2] was 23.3 µM (active); in experiment [3], 40 µM (active).
On the same counts, the results for `NC(=O)c1nc(-c2cccc(-c3cc(F)ccc3OCC(F)(F)C(F)(F)F)c2)n[nH]1` are 19.3 µM (active) and 94 µM (active).
Consider `CC(O)CC(C)(C)O` (stereo not drawn), for which the result in experiment [2] was inactive.
Take `CCCCCCCC[Si](OCC)(OCC)OCC`: the outcome in experiment [2] and in experiment [3] was inactive. For the same compound, in experiment [3], the concentration at half-maximal activity (AC50) was 89.3 µM (active).
For the compound `O=C(O)c1ccccc1C(=O)OCc1ccccc1`, the compound was called inactive in experiment [2] and in experiment [3].
In the case of `CCO[Si](CCCNC(N)=O)(OCC)OCC`, the outcome in experiment [1], in experiment [2] and in experiment [3] was inactive.
Take `O=c1ccc2ccccc2o1`: the outcome in experiment [2] and in experiment [3] was inactive.
On to `Cc1cc(F)ccc1-c1cc(N2CC[C@@H](O)[C@H]2CO)ncc1N(C)C(=O)C(C)(C)c1cc(C(F)(F)F)cc(C(F)(F)F)c1`, for which the AC50 in experiment [2] is 10.1 µM (active).
As to `c1ccc2ccccc2c1`, the call in experiment [2] and in experiment [3] was inactive.
Take `Cc1cc2c(cc1C(F)(F)F)N(C(=O)Nc1ccc(Oc3cccnc3C)nc1)CC2`: the AC50 in experiment [2] is 15.1 µM (active); in experiment [3], 15.6 µM (active).
Turning to `Oc1ccc2ccccc2c1`, the call in experiment [2] was inactive.
`CCCCOC(=O)c1ccc(O)cc1`: in experiment [2], the AC50 is 56.7 µM (active).
On to `CCN(Cc1cccnc1)C(=O)c1cccc(Cl)c1[C@]1(C)C(=O)N(Cc2ccc(OC)cc2OC)c2ccc(Cl)cc21`, for which the AC50 in experiment [2] is 20.7 µM (active). Also, in experiment [3], the compound was called inactive.
Regarding `CC[C@H](NC(=O)c1cc(F)ccc1NS(=O)(=O)c1cccc2cccnc12)c1ccccc1`, the compound was classed as inactive in experiment [3].
In the case of `O=C=NCCCCCCN=C=O`, the compound was called inactive in experiment [3].
Consider `CCCCCCCCCCCCO`, for which, in experiment [2], the compound was classed as inactive. The concentration at half-maximal activity (AC50) in experiment [3] is 68.3 µM (active).
With `Cc1ncc(CO)c(CO)c1O`, the result in experiment [2] and in experiment [3] was inactive.

These data come from PubChem BioAssay (EPA / NIEHS).
